Test results as given in PubChem BioAssay (NCATS).
Inconclusive results are not listed. Unless noted, the call rests on the fitted dose curve; in most records, active means well fitted curve in either direction with a large enough effect (not every such curve was filed as active); inconclusive means small, poorly fitted or top-dose-only effect, or another doubt; inactive means flat fitted curve, though single readings scatter.

What was measured:
[1] = AP1 Signaling Pathway (AID 357); details: ME-180 AP-1-bla reporter, EGF-induced, beta-lactamase ratio, 5 h; at 17.2 µM (top of the series) unless noted;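 further: ME-180 reporter cells stimulated with EGF at its EC50 level; on the % scale 0 is the no-effect control and ±100 the full control effect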
In short: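 Titration-series screen for positive or negative modulators of EC50 EGF-induced signaling in ME-180 cells carrying an AP-1-driven beta-lactamase reporter. After 5 hours at 37 degrees Celsius, CCF4 460nm/530nm emission ratio gave %Activity; AC50 values derived.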

[2] = Stat Signaling Pathway (AID 446); details: ME-180 SIE beta-lactamase reporter, IL-6 stimulated, 5 h; at 17.2 µM (top of the series) unless noted;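 further: ME-180 cervical cancer cells given 40 pM IL-6 alongside compound; SIE-controlled beta-lactamase reporter measured as 460/530 nm FRET emission ratio; on the % scale 0 is the no-effect control and ±100 the full control effect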
In short: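 ME-180 cells carrying a SIE-driven beta-lactamase reporter are stimulated with 40 pM IL-6 for 5 h at 37C in the presence of compound. The 460/530 nm FRET substrate ratio is read after 2.5 h at RT. Data are normalised to 300 pM IL-6 and to 125 nM JAK inhibitor controls.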

[3] = molecular target: Glucocorticoid receptor (Homo sapiens) (UniProt P04150); assay: GR-GFP Redistribution (AID 450;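 active means compounds whose dose series gives a full or clear partial fitted curve of increased nuclear translocation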; further: potency means the concentration at half of the fitted maximal effect)
Chain of Glucocorticoid receptor (Homo sapiens) (P04150 whole entry, looked up): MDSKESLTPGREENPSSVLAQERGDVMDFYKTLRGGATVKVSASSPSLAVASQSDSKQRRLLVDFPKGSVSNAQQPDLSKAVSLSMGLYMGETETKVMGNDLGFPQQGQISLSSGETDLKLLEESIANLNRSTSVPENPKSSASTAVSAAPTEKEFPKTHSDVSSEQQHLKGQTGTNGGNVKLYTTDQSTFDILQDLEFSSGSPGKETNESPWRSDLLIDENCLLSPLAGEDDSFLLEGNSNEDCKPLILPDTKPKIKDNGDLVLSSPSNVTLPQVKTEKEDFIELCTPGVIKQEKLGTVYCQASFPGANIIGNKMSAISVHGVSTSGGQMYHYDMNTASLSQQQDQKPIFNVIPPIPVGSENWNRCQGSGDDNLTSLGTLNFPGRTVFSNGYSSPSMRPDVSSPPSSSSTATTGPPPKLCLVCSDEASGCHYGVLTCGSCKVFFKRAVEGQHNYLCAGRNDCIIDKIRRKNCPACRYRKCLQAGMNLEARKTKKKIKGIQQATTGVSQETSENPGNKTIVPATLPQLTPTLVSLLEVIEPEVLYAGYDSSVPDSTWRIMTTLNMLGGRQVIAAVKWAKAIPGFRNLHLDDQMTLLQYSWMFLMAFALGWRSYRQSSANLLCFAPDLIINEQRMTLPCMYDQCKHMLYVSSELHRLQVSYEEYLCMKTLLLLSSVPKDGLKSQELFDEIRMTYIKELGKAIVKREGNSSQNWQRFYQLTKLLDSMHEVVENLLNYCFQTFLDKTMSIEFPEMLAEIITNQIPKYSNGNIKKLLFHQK

CN1CC2(C)CN(C(c3ccccc3)c3ccccc3)CC(C)(C1)C2O (centres undefined)
inactive: activity change, negative = inhibition [1] 14.1% | activity, negative = inhibition [2] 2.94% | Potency [3] > 20.6 µM

COc1cc(-c2nn3c(-c4cccnc4)nnc3s2)cc(OC)c1OC
inactive: activity change, negative = inhibition [1] -0.374% | activity, negative = inhibition [2] -7.44% | Potency [3] > 20.6 µM

N#Cc1c(-c2ccccc2Cl)cc(C2CC2)nc1N
inactive: activity change, negative = inhibition [1] 4.21% | activity, negative = inhibition [2] -2.15% | Potency [3] > 20.6 µM

CCOC(=O)c1[nH]c2ccc(F)cc2c1NC(=O)CCN1CCSCC1
inactive: activity change, negative = inhibition [1] 0.77% | activity, negative = inhibition [2] 0.475% | Potency [3] > 20.6 µM

C=CCN(CC=C)c1nc2ccccc2nc1C(C#N)C(=O)OC(C)C (centres undefined)
inactive: activity change, negative = inhibition [1] -13.3% | activity, negative = inhibition [2] -28.3% | Potency [3] > 20.6 µM

COc1cccc(C(=O)OCCN(C)C(C)(C)C)c1
inactive: activity change, negative = inhibition [1] 2.79% | activity, negative = inhibition [2] 3.74% | Potency [3] > 20.6 µM

Cn1c(=O)c2c3c(sc2n2c(SCC(=O)c4ccc(Cl)cc4)nnc12)COC(C)(C)C3
inactive: activity change, negative = inhibition [1] -6.68% | activity, negative = inhibition [2] -0.164% | Potency [3] > 20.6 µM

CC1(C)Cc2c(C#N)c(SCC(=O)c3ccccc3)nc(N3CCCC3)c2CO1
inactive: activity change, negative = inhibition [1] 24.5% | activity, negative = inhibition [2] 6.65% | Potency [3] > 20.6 µM

Cc1cc(C)n(C2CCCCC2OC(=O)c2ccccc2)n1 (centres undefined)
inactive: activity change, negative = inhibition [1] 7.47% | activity, negative = inhibition [2] 3.83% | Potency [3] > 20.6 µM

O=C(NC1CCCCC1)N1CCSC1=Nc1ccccc1
inactive: activity change, negative = inhibition [1] 4.48% | activity, negative = inhibition [2] -11.7% | Potency [3] > 20.6 µM

CC(C)Cc1nc(N2CCOCC2)c(C#N)c2c1CCC2
inactive: activity change, negative = inhibition [1] -16.4% | activity, negative = inhibition [2] -0.768% | Potency [3] > 20.6 µM

CCCc1nc(N2CCCC2)c(C#N)c2c1CCCC2
inactive: activity change, negative = inhibition [1] -2.98% | activity, negative = inhibition [2] 10.3% | Potency [3] > 20.6 µM

COc1ccc(C2C(C#N)=C(SC)NC3=C2C(=O)CC(C)(C)C3)cc1 (centres undefined)
inactive: activity change, negative = inhibition [1] -6.47% | activity, negative = inhibition [2] -6.08% | Potency [3] > 20.6 µM

O=C(CCN1C(=O)c2ccccc2C1=O)OCN1C(=O)c2ccccc2C1=O
inactive: activity change, negative = inhibition [1] 5.65% | activity, negative = inhibition [2] -0.962% | Potency [3] > 20.6 µM

COC(=O)CSc1nc2sc3c(c2c(=O)n1C1CCCCC1)CCN(C)C3
inactive: activity change, negative = inhibition [1] -11.2% | activity, negative = inhibition [2] -5.31% | Potency [3] > 20.6 µM

CN(Cc1c(O)ccc2c1oc(=O)c1ccccc12)C1CCCCC1
inactive: activity change, negative = inhibition [1] 2.27% | activity, negative = inhibition [2] 4.77% | Potency [3] > 20.6 µM

COC(=O)CSC1=C(C#N)C(=O)NC2(CCCCC2)S1
inactive: activity change, negative = inhibition [1] 1.61% | activity, negative = inhibition [2] 3.53% | Potency [3] > 20.6 µM

CCCc1cc(=O)oc2c(CN3CCCC3)c(O)c(Cl)cc12
inactive: activity change, negative = inhibition [1] -8.98% | activity, negative = inhibition [2] 0.152% | Potency [3] > 20.6 µM

Cc1nn(C)cc1/C=N/n1nnnc1N
inactive: activity change, negative = inhibition [1] 0.525% | activity, negative = inhibition [2] -1.52% | Potency [3] > 20.6 µM

CCCOc1cccc(CN2CCCCC2c2cccnc2)c1 (centres undefined)
inactive: activity change, negative = inhibition [1] 0.284% | activity, negative = inhibition [2] 0.49% | Potency [3] > 20.6 µM

CCOC(=O)c1[nH]c2ccc(OC)cc2c1NC(=O)CCN1CCC(C)CC1
inactive: activity change, negative = inhibition [1] 8.62% | activity, negative = inhibition [2] 8.76% | Potency [3] > 20.6 µM

CC1CCc2cc(F)cc3c(O)c(C(=O)NCc4ccco4)c(=O)n1c23 (centres undefined)
inactive: activity change, negative = inhibition [1] -28.9% | activity, negative = inhibition [2] -2.44% | Potency [3] > 20.6 µM

COc1ccc(OC)c2c(N)c(C#N)c(C(F)(F)C(F)(F)F)nc12
inactive: activity change, negative = inhibition [1] 5.08% | activity, negative = inhibition [2] 14% | Potency [3] > 20.6 µM

COc1cccc(C(=O)OC2CCCN(C)C2)c1 (centres undefined)
inactive: activity change, negative = inhibition [1] -4.26% | activity, negative = inhibition [2] 4.49% | Potency [3] > 20.6 µM

c1ccc2c(N3CCCCC3)nc(N3CCCCC3)nc2c1
inactive: activity change, negative = inhibition [1] 21.1% | activity, negative = inhibition [2] -3.49% | Potency [3] > 20.6 µM

N#Cc1nc(COc2ccc(Br)cc2)oc1N1CCN(Cc2ccccc2)CC1
inactive: activity change, negative = inhibition [1] -15.5% | activity, negative = inhibition [2] 8.74% | Potency [3] > 20.6 µM

CCOC(=O)c1[nH]c2ccc(OC)cc2c1NC(=O)CCN1CCc2ccccc2C1
inactive: activity change, negative = inhibition [1] -5.08% | activity, negative = inhibition [2] -3.49% | Potency [3] > 20.6 µM

CCCCn1cnc2c(c1=O)c1nc3ccccc3nc1n2Cc1ccc2c(c1)OCO2
inactive: activity change, negative = inhibition [1] 29.8% | activity, negative = inhibition [2] 10.3% | Potency [3] > 20.6 µM

CCOC(=O)CSC1=C(C#N)C(=O)NC2(CCCCC2)S1
inactive: activity change, negative = inhibition [1] -9.68% | activity, negative = inhibition [2] 8.1% | Potency [3] > 20.6 µM

CCCCSc1nnc2n(CCc3ccccc3)c(=O)c3c4c(sc3n12)COC(C)(C)C4
inactive: activity change, negative = inhibition [1] -9.1% | activity, negative = inhibition [2] -12.7% | Potency [3] > 20.6 µM

CCN(CC)CCCn1c(C)cc2c(c1=O)C(c1cccc(Cl)c1)C(C#N)=C(N)O2 (centres undefined)
inactive: activity change, negative = inhibition [1] -4.22% | activity, negative = inhibition [2] -2.98% | Potency [3] > 20.6 µM

CCCc1cc(C(=O)Cc2ccc(F)cc2)c(O)cc1O
inactive: activity change, negative = inhibition [1] -28% | activity, negative = inhibition [2] -25.5% | Potency [3] > 20.6 µM

C=CCn1c(=S)[nH]c2nc3c(cc2c1=O)CCCC3
inactive: activity change, negative = inhibition [1] -14.7% | activity, negative = inhibition [2] -11.2% | Potency [3] > 20.6 µM
